Measurements taken from paper PMC7862700, “An all-to-all approach to the identification of sequence-specific readers for epigenetic DNA modifications on cytosine”.

molecular target: T1, ELF3 (Homo sapiens, UniProt P78545 1-371); experiment: DAPPL (digital affinity profiling via proximity ligation, sequencing); 10 mM Tris-HCl pH 7.5, 50 mM NaCl, 1 mM DTT, 4% glycerol, room temperature, 30 min; GST-TFs on glutathione beads, 16-mer random dsDNA library, 0.1% formaldehyde crosslink after washing; high values mean tight binding; settings: protein: recombinant; tags: N-terminal GST; dsDNA, one strand shown
T1 sequence: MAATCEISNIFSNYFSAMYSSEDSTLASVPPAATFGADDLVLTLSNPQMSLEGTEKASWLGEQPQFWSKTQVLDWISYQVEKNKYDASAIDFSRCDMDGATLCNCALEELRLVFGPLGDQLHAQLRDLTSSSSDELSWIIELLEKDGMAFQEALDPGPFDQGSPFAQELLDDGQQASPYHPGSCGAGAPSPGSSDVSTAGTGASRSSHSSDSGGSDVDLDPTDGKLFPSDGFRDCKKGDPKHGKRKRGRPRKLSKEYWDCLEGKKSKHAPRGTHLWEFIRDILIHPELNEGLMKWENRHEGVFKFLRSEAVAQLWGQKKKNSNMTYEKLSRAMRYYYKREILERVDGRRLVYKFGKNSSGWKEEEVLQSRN
Summary of the method: (§1)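 Yeast served to express human transcription factors as GST fusions, which were then captured on glutathione beads and labelled with DNA barcodes. Pooled with a tag-only sample, they were incubated with 200 nmole of a 16-mer random double-stranded DNA library for 30 min at room temperature in Tris/NaCl/DTT/glycerol buffer, washed, crosslinked with 0.1% formaldehyde, ligated by proximity, amplified by PCR and sequenced. Dividing each hexamer's read frequency for a factor by its frequency for the tag-only sample gives the binding signal.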

**Q.** GACTTG was tested. Which binding signal did it give?
**A.** Its binding signal is 1.08 fold enrichment (6-mer frequency, TF over GST control).

**Q.** Which binding signal does the source give for GTCAAA here?
**A.** Its binding signal is 1 fold enrichment (6-mer frequency, TF over GST control).

**Q.** For ACAAGT, which binding signal is on record?
**A.** Its binding signal is 1 fold enrichment (6-mer frequency, TF over GST control).

**Q.** TGCGTC was tested. Which binding signal did it give?
**A.** Its binding signal is 1.03 fold enrichment (6-mer frequency, TF over GST control).

**Q.** How did the binding signal turn out when CGGCAC was run?
**A.** Its binding signal is 1.1 fold enrichment (6-mer frequency, TF over GST control).

**Q.** For GTATCG, which binding signal is on record?
**A.** The binding signal was 1.13 fold enrichment (6-mer frequency, TF over GST control).

**Q.** With AGTTTA as the sequence, how does the binding signal read?
**A.** The binding signal was 1.11 fold enrichment (6-mer frequency, TF over GST control).

**Q.** CTAGTG was tested. Which binding signal did it give?
**A.** The binding signal was 1.01 fold enrichment (6-mer frequency, TF over GST control).

**Q.** How did the binding signal turn out when TAGTCA was run?
**A.** Its binding signal is 1.07 fold enrichment (6-mer frequency, TF over GST control).

**Q.** Which binding signal does the source give for GCGGCA here?
**A.** Its binding signal is 1.01 fold enrichment (6-mer frequency, TF over GST control).

**Q.** For GAAAGC, which binding signal is on record?
**A.** Its binding signal is 1.06 fold enrichment (6-mer frequency, TF over GST control).

**Q.** AGCCCA was tested. Which binding signal did it give?
**A.** Its binding signal is 1.04 fold enrichment (6-mer frequency, TF over GST control).

**Q.** How did the binding signal turn out when CCTAGT was run?
**A.** Its binding signal is 1.04 fold enrichment (6-mer frequency, TF over GST control).

**Q.** For ACCAAG, which binding signal is on record?
**A.** Its binding signal is 1.14 fold enrichment (6-mer frequency, TF over GST control).

**Q.** With CCGTTA as the sequence, how does the binding signal read?
**A.** Its binding signal is 1.01 fold enrichment (6-mer frequency, TF over GST control).

**Q.** Which binding signal does the source give for TACGGG here?
**A.** The binding signal was 1.01 fold enrichment (6-mer frequency, TF over GST control).

**Q.** Which binding signal does the source give for GACCCC here?
**A.** The binding signal was 1.04 fold enrichment (6-mer frequency, TF over GST control).

**Q.** GTAGCC was tested. Which binding signal did it give?
**A.** The binding signal was 1.06 fold enrichment (6-mer frequency, TF over GST control).

molecular target: CRX (Homo sapiens, UniProt O43186 1-299); experiment: as above; settings: protein: recombinant; tags: N-terminal GST; dsDNA, one strand shown
Sequence (O43186 whole entry): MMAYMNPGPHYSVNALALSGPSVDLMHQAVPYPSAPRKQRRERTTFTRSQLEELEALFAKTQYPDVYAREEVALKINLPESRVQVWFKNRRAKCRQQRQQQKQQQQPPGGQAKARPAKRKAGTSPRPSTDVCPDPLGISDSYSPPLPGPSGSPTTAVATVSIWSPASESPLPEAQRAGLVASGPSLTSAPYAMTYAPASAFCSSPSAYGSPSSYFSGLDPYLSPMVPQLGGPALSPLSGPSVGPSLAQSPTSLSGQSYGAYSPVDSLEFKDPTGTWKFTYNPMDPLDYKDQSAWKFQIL
Summary of the method: as §1

**Q.** For AGGCCT, which binding signal is on record?
**A.** Its binding signal is 1.07 fold enrichment (6-mer frequency, TF over GST control).

**Q.** With GATAAC as the sequence, how does the binding signal read?
**A.** The binding signal was 1.13 fold enrichment (6-mer frequency, TF over GST control).

**Q.** How did the binding signal turn out when AGGCTA was run?
**A.** The binding signal was 1.19 fold enrichment (6-mer frequency, TF over GST control).

**Q.** Which binding signal does the source give for AGTTTA here?
**A.** The binding signal was 1.08 fold enrichment (6-mer frequency, TF over GST control).

**Q.** How did the binding signal turn out when GCGGCT was run?
**A.** Its binding signal is 1.05 fold enrichment (6-mer frequency, TF over GST control).

**Q.** For TTGGGA, which binding signal is on record?
**A.** The binding signal was 1.04 fold enrichment (6-mer frequency, TF over GST control).

**Q.** How did the binding signal turn out when AGCCCA was run?
**A.** The binding signal was 1.05 fold enrichment (6-mer frequency, TF over GST control).

molecular target: ETV1 (Homo sapiens, UniProt P50549 1-477); experiment: as above; settings: protein: recombinant; tags: N-terminal GST; dsDNA, one strand shown
Sequence (P50549 whole entry): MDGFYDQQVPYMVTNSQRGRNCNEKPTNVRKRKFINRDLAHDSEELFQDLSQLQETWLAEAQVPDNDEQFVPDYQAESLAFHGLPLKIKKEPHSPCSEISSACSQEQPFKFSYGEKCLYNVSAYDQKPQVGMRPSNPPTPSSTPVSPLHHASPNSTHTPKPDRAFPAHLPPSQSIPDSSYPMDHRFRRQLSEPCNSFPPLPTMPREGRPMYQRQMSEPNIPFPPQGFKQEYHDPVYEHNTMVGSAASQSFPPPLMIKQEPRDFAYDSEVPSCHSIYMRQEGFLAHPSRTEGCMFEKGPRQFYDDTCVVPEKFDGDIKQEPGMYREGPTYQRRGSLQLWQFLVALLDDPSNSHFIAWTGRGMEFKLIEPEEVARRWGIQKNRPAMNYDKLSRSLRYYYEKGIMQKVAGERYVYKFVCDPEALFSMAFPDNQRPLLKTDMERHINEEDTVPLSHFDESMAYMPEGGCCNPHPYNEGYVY
Summary of the method: as §1

**Q.** How did the binding signal turn out when GTCAAA was run?
**A.** The binding signal was 1 fold enrichment (6-mer frequency, TF over GST control).

**Q.** With AGTTTA as the sequence, how does the binding signal read?
**A.** Its binding signal is 1.04 fold enrichment (6-mer frequency, TF over GST control).

**Q.** With CCTAGT as the sequence, how does the binding signal read?
**A.** The binding signal was 1.02 fold enrichment (6-mer frequency, TF over GST control).

**Q.** Which binding signal does the source give for GTAGCC here?
**A.** Its binding signal is 1 fold enrichment (6-mer frequency, TF over GST control).

molecular target: T2, ERF (Homo sapiens, UniProt P50548 1-548); experiment: as above; settings: protein: recombinant; tags: N-terminal GST; dsDNA, one strand shown
T2 sequence: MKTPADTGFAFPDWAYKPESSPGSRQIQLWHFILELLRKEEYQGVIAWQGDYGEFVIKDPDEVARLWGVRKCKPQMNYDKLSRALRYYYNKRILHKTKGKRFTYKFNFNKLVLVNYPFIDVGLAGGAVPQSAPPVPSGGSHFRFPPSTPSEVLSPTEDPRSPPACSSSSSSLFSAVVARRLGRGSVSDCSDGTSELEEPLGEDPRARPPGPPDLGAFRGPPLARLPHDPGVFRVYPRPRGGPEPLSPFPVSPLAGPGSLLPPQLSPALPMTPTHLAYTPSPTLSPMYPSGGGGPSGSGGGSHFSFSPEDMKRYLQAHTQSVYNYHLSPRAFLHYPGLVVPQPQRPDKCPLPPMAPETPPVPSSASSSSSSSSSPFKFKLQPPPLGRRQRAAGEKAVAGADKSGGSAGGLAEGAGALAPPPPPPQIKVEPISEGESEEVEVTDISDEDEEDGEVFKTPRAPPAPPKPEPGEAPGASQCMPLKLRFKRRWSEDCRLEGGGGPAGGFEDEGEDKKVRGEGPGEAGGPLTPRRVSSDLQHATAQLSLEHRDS
Summary of the method: as §1

**Q.** How did the binding signal turn out when AGTTTA was run?
**A.** Its binding signal is 1.01 fold enrichment (6-mer frequency, TF over GST control).

**Q.** With GCGGCT as the sequence, how does the binding signal read?
**A.** The binding signal was 1.08 fold enrichment (6-mer frequency, TF over GST control).

**Q.** Which binding signal does the source give for CCTAGT here?
**A.** The binding signal was 1 fold enrichment (6-mer frequency, TF over GST control).

**Q.** For TACGGG, which binding signal is on record?
**A.** Its binding signal is 1.08 fold enrichment (6-mer frequency, TF over GST control).

molecular target: T3, ETV7 (Homo sapiens, UniProt Q9Y603 1-341); experiment: as above; settings: protein: recombinant; tags: N-terminal GST; dsDNA, one strand shown
T3 sequence: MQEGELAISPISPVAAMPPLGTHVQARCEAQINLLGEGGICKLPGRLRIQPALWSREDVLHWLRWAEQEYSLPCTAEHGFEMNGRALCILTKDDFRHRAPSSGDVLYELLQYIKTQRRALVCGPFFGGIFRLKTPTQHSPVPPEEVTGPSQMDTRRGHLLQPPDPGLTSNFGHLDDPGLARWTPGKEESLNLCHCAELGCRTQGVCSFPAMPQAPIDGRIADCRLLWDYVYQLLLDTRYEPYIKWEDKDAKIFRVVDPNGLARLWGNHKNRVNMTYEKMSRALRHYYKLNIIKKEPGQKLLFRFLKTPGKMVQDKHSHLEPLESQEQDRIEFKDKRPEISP
Summary of the method: as §1

**Q.** For AGGCCT, which binding signal is on record?
**A.** Its binding signal is 1.01 fold enrichment (6-mer frequency, TF over GST control).

**Q.** With TGCGTC as the sequence, how does the binding signal read?
**A.** Its binding signal is 1.04 fold enrichment (6-mer frequency, TF over GST control).

**Q.** Which binding signal does the source give for CGGCAC here?
**A.** The binding signal was 1 fold enrichment (6-mer frequency, TF over GST control).

**Q.** Which binding signal does the source give for AGTTTA here?
**A.** Its binding signal is 1.02 fold enrichment (6-mer frequency, TF over GST control).

molecular target: ETV6 (Homo sapiens, UniProt P41212 1-452); experiment: as above; settings: protein: recombinant; tags: N-terminal GST; dsDNA, one strand shown
Sequence (P41212 whole entry): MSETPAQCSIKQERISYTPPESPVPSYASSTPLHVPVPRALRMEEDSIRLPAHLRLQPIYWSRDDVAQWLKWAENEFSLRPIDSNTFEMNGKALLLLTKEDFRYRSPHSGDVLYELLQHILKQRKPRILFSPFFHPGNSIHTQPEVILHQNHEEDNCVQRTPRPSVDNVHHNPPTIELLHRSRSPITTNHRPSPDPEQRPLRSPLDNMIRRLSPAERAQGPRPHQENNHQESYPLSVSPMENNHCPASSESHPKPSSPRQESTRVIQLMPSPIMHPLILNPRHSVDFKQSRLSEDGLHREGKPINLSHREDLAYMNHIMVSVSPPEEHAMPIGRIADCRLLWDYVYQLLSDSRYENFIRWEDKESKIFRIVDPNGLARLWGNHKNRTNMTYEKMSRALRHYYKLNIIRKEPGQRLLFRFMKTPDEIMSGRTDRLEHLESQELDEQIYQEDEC
Summary of the method: as §1

**Q.** How did the binding signal turn out when CGGCAC was run?
**A.** The binding signal was 1.02 fold enrichment (6-mer frequency, TF over GST control).

**Q.** Which binding signal does the source give for AGTTTA here?
**A.** The binding signal was 1.12 fold enrichment (6-mer frequency, TF over GST control).

**Q.** How did the binding signal turn out when GCGGCT was run?
**A.** The binding signal was 1 fold enrichment (6-mer frequency, TF over GST control).
